# In PubChem BioAssay:
# For some of these results: Measured potencies and affinities stand elsewhere. Activity calls are given as the source filed them.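 Rule for the calls, unless noted: active = z-score of at least 1.8 in each of two replicates, scored against plate mean and spread of sample wells; inactive = the rest.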 Numbered stars: 1 amine (or outer) side, 2 acyl side, 3 side chain; on linkers, the order of the positions; unused ones are H or OH. Bridge positions count the residues as written; N and C are the ends. Square brackets hold non-standard residues; d marks the D form. Peptide text beside a SMILES is read from it. * marks the point of attachment. ξ: configuration not given here. ΔAla(Z-3-ureido) = NC(=O)N/C=C(\N)C(=O)O; X2 = NC1=NCCC(C(N[*:1])C(=O)[*:2])N1; ξβ3hOrn = NCCCC(N)CC(=O)*; Dap = NC[CH](N)C(=O)O
# How the values were obtained:
# [1] = polyglutamine-triggered caspase-3 activation inhibitors, cell-based (AID 1583); details: polyglutamine-induced caspase-3 activation, cell assay; stronger effect = higher value;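 tested at 10 µM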
# [2] = suppressors of polyQ aggregation in yeast, 75Q-TubU reporter (AID 1593); details: Yeast 75Q polyglutamine aggregation reporter
# [3] = rescue of polyQ-huntingtin neuronal dysfunction in worms, whole organism, C. elegans mechanosensory neurons, N-terminal huntingtin (AID 1599); details: touch response, stronger effect = higher value
# [4] = inhibitors of mitochondrial cytochrome c release, biochemical, purified mitochondria (AID 1603); details: stronger effect = lower value;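 note: mouse liver mitochondria challenged with calcium chloride; signal normalized to the plate average as 100%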
# [5] = inhibitors of polyQ protein aggregation (AID 1604); details: polyglutamine-induced protein aggregation inhibition assay; stronger effect = higher value; tested at 2.5 µM
# [6] = enhancers of glutamate uptake in motor neurons, MN-1 cell line (AID 1612); details: MN-1 motor neuron cells, stronger effect = higher value;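 note: tested at 1 µM final; 0% = mean of DMSO vehicle wells on each plate; positive means more glutamate uptake than control and negative means less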
# [7] = reducers of polyQ inclusions in PC12 cells, cell-based, NGF-treated PC12, GFPQ80 (AID 1614); details: PC12 NGF-treated GFP-polyQ80 inclusion reduction;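 note: lower means fewer inclusions and 0 means no inclusions at all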
# [8] = suppressors of polyglutamine aggregation in yeast, 75Q-TubH (AID 1616); details: S. cerevisiae 75Q-TubH polyglutamine aggregation suppression; stronger effect = higher value
# [9] = liver-stage malaria parasite growth inhibition, primary screen, cell-based, HepG2, luciferase luminescence, HepG2 viability (AID 624349; in the data active = parasite load remaining mostly below about 12%, no sharp cut-off; inactive = mostly above about 10%;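 note: 100% = mean of DMSO negative control wells on the same plate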); details: P. berghei liver stage in HepG2, luciferase luminescence, concentration not given here; parasite load remaining: stronger effect = lower value; viability: measured here: HepG2 viability without parasites
# [10] = viability rescue of complex I mutant cybrids, primary screen, cell-based, galactose medium, ATP luminescence (AID 1645843); details: complex I mutant cybrid cells, 72 h, stronger effect = higher value;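 note: positive z means more ATP and so rescue of galactose-driven cybrid death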
compound,measurement,setting,value
CC(=O)Oc1ccc2c(c1)CCC1C2CCC2(C)C(=O)CCC12 (configuration not stated),inhibition,[1],10.5%
same,score,[2],-0.03
same,rescue above control,[3],-10.4
same,cytochrome c release ratio,[4],0.81
same,inhibition of aggregation,[5],85.9%
same,glutamate uptake change,[6],-16%
same,inclusion score,[7],2
same,aggregation suppression score,[8],0.169
CC(CNC(=O)c1ccccc1)C(=O)OCC(=O)[C@@]12OC(C)(C)O[C@@H]1CC1C3CCC4=CC(=O)C=C[C@]4(C)[C@@]3(F)[C@@H](O)C[C@@]12C (some centres not stated),inhibition,[1],-1.62%
same,score,[2],1.01
same,rescue above control,[3],13.9
same,cytochrome c release ratio,[4],0.92
same,inhibition of aggregation,[5],100%
same,glutamate uptake change,[6],4.01%
same,inclusion score,[7],2.5
same,aggregation suppression score,[8],1.21
CC(C)[C@@H](C)/C=C/[C@@H](C)C1CC[C@H]2/C(=C/C=C3\C[C@@H](O)CC[C@@H]3C)CCC[C@]12C (some centres not stated),inhibition,[1],63.6%
same,score,[2],0.42
same,rescue above control,[3],5.3
same,cytochrome c release ratio,[4],0.91
same,inhibition of aggregation,[5],83.3%
same,glutamate uptake change,[6],-13.9%
same,aggregation suppression score,[8],0.578
CC1(C)O[C@@H]2CC3C4CCC5=CC(=O)CCC5(C)C4(F)C(O)CC3(C)[C@]2(C(=O)CCl)O1 (some centres not stated),inhibition,[1],-34.5%
same,score,[2],1.26
same,rescue above control,[3],-3.98
same,cytochrome c release ratio,[4],1.36
same,inhibition of aggregation,[5],79.5%
same,glutamate uptake change,[6],12.8%
same,inclusion score,[7],2
same,aggregation suppression score,[8],1.1
same,parasite load remaining,[9],190% (inactive)
same,viability,[9],88.4%
NCCCC(N)CC(=O)NCC1NC(=O)C(CO)NC(=O)C(N)CNC(=O)C(C2CCN=C(N)N2)NC(=O)/C(=C/NC(N)=O)NC1=O (stereo not drawn) (H-[Dap]S[Dap](ξβ3hOrn)[ΔAla(Z-3-ureido)][X2]; lactam 1-C; configuration not given here),inhibition,[1],21.4%
same,score,[2],1.54
same,rescue above control,[3],3.33
same,cytochrome c release ratio,[4],2.07
same,inhibition of aggregation,[5],-24.2%
same,glutamate uptake change,[6],13.7%
same,inclusion score,[7],1
same,aggregation suppression score,[8],0.882
NCCCCC(N)C(=O)NCC(=O)NC(Cc1cnc[nH]1)C(=O)NC(CCCCN)C(=O)O (configuration not stated) (H-KGHK-OH; configuration not given here),inhibition,[1],-1.51%
same,score,[2],2.04
same,rescue above control,[3],2.83
same,cytochrome c release ratio,[4],0.86
same,inhibition of aggregation,[5],36%
same,glutamate uptake change,[6],18.4%
same,inclusion score,[7],2
same,aggregation suppression score,[8],1.42
C[C@]12CCC3c4ccc(OC(=O)CCC(=O)O)cc4CCC3C1CCC2=O (some centres not stated),inhibition,[1],21.8%
same,score,[2],1.66
same,rescue above control,[3],8.92
same,cytochrome c release ratio,[4],0.83
same,inhibition of aggregation,[5],33.3%
same,glutamate uptake change,[6],-14.3%
same,inclusion score,[7],2
same,aggregation suppression score,[8],0.711
NCC1OC(OC2C(N)CC(N)C(OC3OC(CO)C(O)C(N)C3O)C2O)C(N)C(O)C1O (configuration not stated),inhibition,[1],27.6%
same,score,[2],0.94
same,rescue above control,[3],-18
same,cytochrome c release ratio,[4],4.45
same,inhibition of aggregation,[5],8.33%
same,glutamate uptake change,[6],-14.8%
same,inclusion score,[7],2
same,aggregation suppression score,[8],1.28
OCCS,inhibition,[1],26.7%
same,score,[2],1.26
same,rescue above control,[3],-1.67
same,cytochrome c release ratio,[4],1.18
same,inhibition of aggregation,[5],29.4%
same,glutamate uptake change,[6],5.07%
same,inclusion score,[7],2
same,aggregation suppression score,[8],1.5
COC(=O)/C(=C1\OC(=O)C(c2ccccc2)C1=O)c1ccccc1 (configuration not stated),inhibition,[1],-4.2%
same,score,[2],0.04
same,rescue above control,[3],9.72
same,cytochrome c release ratio,[4],2.13
same,inhibition of aggregation,[5],31.4%
same,glutamate uptake change,[6],6.01%
same,inclusion score,[7],2
same,aggregation suppression score,[8],0.0212
C1CCN2C[C@@H]3CC(CN4CCCC[C@@H]34)[C@H]2C1,inhibition,[1],16.2%
same,score,[2],1.32
same,rescue above control,[3],-2.17
same,cytochrome c release ratio,[4],1.45
same,inhibition of aggregation,[5],72.7%
same,glutamate uptake change,[6],-9.72%
same,inclusion score,[7],2
same,aggregation suppression score,[8],1.48
C[C@@H]1CC2C3C[C@H](F)C4=CC(=O)C=CC4(C)C3(F)[C@@H](O)CC2(C)C1C(=O)COC(=O)C(C)(C)C (some centres not stated),inhibition,[1],26.8%
same,score,[2],0.1
same,rescue above control,[3],-3.49
same,cytochrome c release ratio,[4],1.09
same,inhibition of aggregation,[5],38%
same,glutamate uptake change,[6],10.9%
same,inclusion score,[7],2
same,aggregation suppression score,[8],0.899
O=c1cc(-c2ccccc2)oc2cc(O)c(O)cc12,inhibition,[1],18.9%
same,score,[2],1.42
same,rescue above control,[3],7.3
same,cytochrome c release ratio,[4],1.21
same,inhibition of aggregation,[5],41%
same,glutamate uptake change,[6],11%
same,inclusion score,[7],2
same,aggregation suppression score,[8],0.852
CC(=O)[C@H]1CCC2C3CC=C4C[C@@H](O)CC[C@]4(C)C3CC[C@@]21C (some centres not stated),inhibition,[1],19.7%
same,score,[2],0.01
same,rescue above control,[3],-2.78
same,cytochrome c release ratio,[4],1.03
same,inhibition of aggregation,[5],66.7%
same,glutamate uptake change,[6],-1.9%
same,inclusion score,[7],2
same,aggregation suppression score,[8],0.0851
same,parasite load remaining,[9],85.1% (inactive)
same,viability,[9],69.9%
Cc1cc(C)c(-n2cccn2)c(-c2nc3c(cnn3C(C)C)[nH]2)c1,z-score,[10],-0.485 (inactive)
CCCc1ccc(C(=O)N2CCC2c2cccc(OC)c2)cc1 (configuration not stated),z-score,[10],2.41 (active)
COc1cccc(-n2cc(-c3ccnc(N4CCCN(C(C)=O)CC4)n3)cn2)c1,z-score,[10],-1.14 (inactive)
CCCc1cn(CC2CCN(C(=O)[C@@H](N)[C@@H](C)CC)CC2)nn1,z-score,[10],-0.24 (inactive)
O=C1CC(C(=O)N2CCc3sccc3C2)c2cc(F)ccc2N1 (configuration not stated),z-score,[10],4.16 (active)
O=C(Nc1cccc(-c2cscn2)c1)c1ccc2nccnc2c1,z-score,[10],-0.95 (inactive)
O=C(c1ccccc1-c1nn[nH]n1)N1CCc2[nH]cnc2C1c1ccccn1 (configuration not stated),z-score,[10],0.23 (inactive)
COc1ccc(CN[C@@H]2CS(=O)(=O)C[C@H]2O)cc1OCc1ccc(F)cc1,z-score,[10],-0.735 (inactive)
COc1ccccc1OC(C)c1nc(Cc2cccc(C(F)(F)F)c2)no1 (configuration not stated),z-score,[10],0.51 (inactive)
CC(=O)c1c(C)nn(CC(=O)Nc2ccc(N3CCOCC3)cc2)c1C,z-score,[10],-0.6 (inactive)
CC(C)Cc1cn(C2CCN(C3CCCCCC3)CC2)nn1,z-score,[10],-0.565 (inactive)
Cc1cn(CC(=O)Nc2cnn(C)n2)nc1-c1cccs1,z-score,[10],0.735 (inactive)
